{"source": "the OligoGym collection"}
{"target": "KCNN3", "assay": "pooled miR-30 sensor sort-seq; sequence = guide strand", "settings": "shRNA"}
{"sequence": "TTTGGCATGGTCAATCTTCTTT", "sensor-assay potency score (higher = more potent)": -0.404}
{"sequence": "TTGGTCACTCAGCTTCCTCTGT", "sensor-assay potency score (higher = more potent)": -0.263}
{"sequence": "TAGATTAACCATGTTTCCCGAA", "sensor-assay potency score (higher = more potent)": -0.326}
{"sequence": "TTCTCCAGGTCTTCGCTCCGGT", "sensor-assay potency score (higher = more potent)": -0.356}
{"sequence": "TAGGTCATGGCTATCCGCCAGT", "sensor-assay potency score (higher = more potent)": -0.594}
{"sequence": "TTGTCGATCACGAAGAGCTGGA", "sensor-assay potency score (higher = more potent)": 0.137}
{"sequence": "TTGAAGTTGATCTTGTTGAGGG", "sensor-assay potency score (higher = more potent)": 0.397}
{"sequence": "ATACATGACATTCTGCATCTTG", "sensor-assay potency score (higher = more potent)": 0.37}
{"sequence": "TTCTTTAGCAGCTTTGTGTGTT", "sensor-assay potency score (higher = more potent)": 0.0976}
{"sequence": "AAAGTTACTAGTTACGTCCTGC", "sensor-assay potency score (higher = more potent)": 0.827}
{"sequence": "TAAGTCATACATGACATTCTGC", "sensor-assay potency score (higher = more potent)": 0.0328}
{"sequence": "TACATGACATTCTGCATCTTGG", "sensor-assay potency score (higher = more potent)": -0.595}
